According to PubChem BioAssay (NCATS):
Results filed as inconclusive are left out. Calls of active or inactive are those of the source. Calls come from the whole dose curve; as a rule, active = well fitted cell-killing curve with a large enough effect; inconclusive = small, poorly fitted or top-dose-only effect, or effect the other way; inactive = flat fitted curve, though single readings scatter.

Experiments:
Assay in all cases: Primary qHTS to identify gynecologic anti-cancer compounds using libraries of approved drugs and bioactive compounds (AID 1345084); note: nearly all actives have a fitted effect of over 55% in size
C33A = conditions: Gynecologic cancer cell panel viability, ATPlite luminescence, 48 h; series mostly up to 57.5 µM
In short: (§1)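 ATP-based viability (ATPlite), 1,000 cells/well, 16 h pre-incubation, 48 h compound at 37 C, 5% CO2, 15 min RT before read.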

CAOV3 = conditions: Gynecologic cancer cell panel viability, ATPlite luminescence, 48 h; series mostly up to 57.5 µM
In short: as §1

CASKI = conditions: Gynecologic cancer cell panel viability, ATPlite luminescence, 48 h; series mostly up to 57.5 µM
In short: as §1

Es-2 = conditions: Gynecologic cancer cell panel viability, ATPlite luminescence, 48 h; series mostly up to 57.5 µM
In short: as §1

HeLa = conditions: Gynecologic cancer cell panel viability, ATPlite luminescence, 48 h; series mostly up to 57.5 µM
In short: as §1

Hek293T = conditions: Gynecologic cancer cell panel viability, ATPlite luminescence, 48 h, control line for the selectivity index; series mostly up to 57.5 µM
In short: as §1

JEG-3 = conditions: Gynecologic cancer cell panel viability, ATPlite luminescence, 48 h; series mostly up to 57.5 µM
In short: as §1

OV90 = conditions: Gynecologic cancer cell panel viability, ATPlite luminescence, 48 h; series mostly up to 57.5 µM
In short: as §1

PA-1 = conditions: Gynecologic cancer cell panel viability, ATPlite luminescence, 48 h; series mostly up to 57.5 µM
In short: as §1

SKOV3 = conditions: Gynecologic cancer cell panel viability, ATPlite luminescence, 48 h; series mostly up to 57.5 µM
In short: as §1

Tov-21-G = conditions: Gynecologic cancer cell panel viability, ATPlite luminescence, 48 h; series mostly up to 57.5 µM
In short: as §1

Tov112D = conditions: Gynecologic cancer cell panel viability, ATPlite luminescence, 48 h; series mostly up to 57.5 µM
In short: as §1
% is set by controls: 0 for no effect and ±100 for the full control effect.

CC1CC(=O)C2=C(CCC3(O)C(O)c4c(O)cccc4C(=O)C23O)C1 (configuration not stated)
inactive: Potency (C33A) | Potency (CAOV3) | Potency (CASKI) | Potency (Es-2) | Potency (HeLa) | Potency (Hek293T) | Potency (JEG-3) | Potency (OV90) | Potency (PA-1) | Potency (SKOV3) | Potency (Tov-21-G) | Potency (Tov112D)

CC1CC[C@]2(C(=O)O)CC[C@]3(C(=O)O)C(=CCC4[C@@]5(C)CC[C@H](O[C@@H]6O[C@H](CO)[C@@H](O)[C@H](O)[C@H]6O)C(C)(C)C5CC[C@]43C)C2C1C (some centres not stated)
inactive: Potency (C33A) | Potency (CAOV3) | Potency (CASKI) | Potency (Es-2) | Potency (HeLa) | Potency (Hek293T) | Potency (JEG-3) | Potency (OV90) | Potency (PA-1) | Potency (SKOV3) | Potency (Tov-21-G) | Potency (Tov112D)

O=C(Nc1ccccc1-c1cn2c(CN3CCNCC3)csc2n1)c1ccc2ccccc2n1
inactive: Potency (C33A) | Potency (CAOV3) | Potency (CASKI) | Potency (Es-2) | Potency (HeLa) | Potency (Hek293T) | Potency (JEG-3) | Potency (OV90) | Potency (PA-1) | Potency (SKOV3) | Potency (Tov-21-G) | Potency (Tov112D)

CC(C)C(N)C(=O)OCCOCn1cnc2c(=O)[nH]c(N)nc21 (configuration not stated)
inactive: Potency (C33A) | Potency (CAOV3) | Potency (CASKI) | Potency (Es-2) | Potency (HeLa) | Potency (Hek293T) | Potency (JEG-3) | Potency (OV90) | Potency (PA-1) | Potency (SKOV3) | Potency (Tov-21-G) | Potency (Tov112D)

[N-]=[N+]=N[C@]1(CO)O[C@@H](n2ccc(=O)[nH]c2=O)[C@@H](O)[C@@H]1O
inactive: Potency (C33A) | Potency (CAOV3) | Potency (CASKI) | Potency (Es-2) | Potency (HeLa) | Potency (Hek293T) | Potency (JEG-3) | Potency (OV90) | Potency (PA-1) | Potency (SKOV3) | Potency (Tov-21-G) | Potency (Tov112D)

C=C1CC[C@@H]2[C@@](C)(CO[C@@H]3O[C@H](CO)C(O)[C@H](O)C3O)[C@H](O)CC[C@@]2(C)[C@@H]1CC/C(C)=C/CO (some centres not stated)
inactive: activity change, negative = cytotoxicity (C33A) -18.4% [at 11.6 µM] | activity change, negative = cytotoxicity (CAOV3) 1.16% [at 11.6 µM] | activity change, negative = cytotoxicity (CASKI) -5.44% [at 11.6 µM] | activity change, negative = cytotoxicity (Es-2) 9.56% [at 11.6 µM] | activity change, negative = cytotoxicity (HeLa) -3.99% [at 11.6 µM] | activity change, negative = cytotoxicity (Hek293T) 2% [at 11.6 µM] | activity change, negative = cytotoxicity (JEG-3) 2.39% [at 11.6 µM] | activity change, negative = cytotoxicity (OV90) 6% [at 11.6 µM] | activity change, negative = cytotoxicity (PA-1) 7% [at 11.6 µM] | activity change, negative = cytotoxicity (SKOV3) -9.26% [at 11.6 µM] | activity change, negative = cytotoxicity (Tov-21-G) 4.35% [at 11.6 µM] | activity change, negative = cytotoxicity (Tov112D) 4.42% [at 11.6 µM]

CC(C)C(CO)Nc1nc(Nc2ccc(C(=O)O)c(Cl)c2)c2ncn(C(C)C)c2n1 (configuration not stated)
inactive: Potency (C33A) | Potency (CAOV3) | Potency (CASKI) | Potency (Es-2) | Potency (HeLa) | Potency (Hek293T) | Potency (JEG-3) | Potency (OV90) | Potency (PA-1) | Potency (SKOV3) | Potency (Tov-21-G) | Potency (Tov112D)

COC(=O)C1=CO[C@@H](O[C@@H]2O[C@H](CO[C@@H]3O[C@H](COC(=O)/C=C/c4cc(OC)c(O)c(OC)c4)[C@@H](O)[C@H](O)[C@H]3O)[C@@H](O)[C@H](O)[C@H]2O)[C@@H]2C(CO)=CC[C@H]12
inactive: Potency (C33A) | Potency (CAOV3) | Potency (CASKI) | Potency (Es-2) | Potency (HeLa) | Potency (Hek293T) | Potency (JEG-3) | Potency (OV90) | Potency (PA-1) | Potency (SKOV3) | Potency (Tov-21-G) | Potency (Tov112D)

COC1C(CO)OC(n2cnc3c(=O)[nH]cnc32)C1O (configuration not stated)
inactive: Potency (C33A) | Potency (CAOV3) | Potency (CASKI) | Potency (Es-2) | Potency (HeLa) | Potency (Hek293T) | Potency (JEG-3) | Potency (OV90) | Potency (PA-1) | Potency (SKOV3) | Potency (Tov-21-G) | Potency (Tov112D)

C[C@H]1CC[C@@H]2N(C1)C[C@@H]1[C@H]([C@@H](O)[C@H](O)[C@]3(O)[C@H]1C[C@@]14OC5(O)[C@@H](C[C@@H](O)[C@@H]31)[C@]4(C)CC[C@@H]5O)[C@]2(C)O
inactive: Potency (C33A) | Potency (CAOV3) | Potency (CASKI) | Potency (Es-2) | Potency (HeLa) | Potency (Hek293T) | Potency (JEG-3) | Potency (OV90) | Potency (PA-1) | Potency (SKOV3) | Potency (Tov-21-G) | Potency (Tov112D)

CC1CCC2(C(=O)O)CCC3(C)C(=CCC4C5(C)CCC(OC(=O)/C=C/c6ccccc6)C(C)(C)C5CCC43C)C2C1C (configuration not stated)
inactive: Potency (C33A) | Potency (CAOV3) | Potency (CASKI) | Potency (Es-2) | Potency (HeLa) | Potency (Hek293T) | Potency (JEG-3) | Potency (OV90) | Potency (PA-1) | Potency (SKOV3) | Potency (Tov-21-G) | Potency (Tov112D)

Cc1noc(-c2ccc(-c3ccc(CC(=O)O)cc3)cc2)c1NC(=O)O[C@H](C)c1ccccc1
inactive: Potency (C33A) | Potency (CAOV3) | Potency (CASKI) | Potency (Es-2) | Potency (HeLa) | Potency (Hek293T) | Potency (JEG-3) | Potency (OV90) | Potency (PA-1) | Potency (SKOV3) | Potency (Tov-21-G) | Potency (Tov112D)

C/C1=C\CCC2=C[C@@H](OC2=O)c2c(C)coc2C1
inactive: Potency (C33A) | Potency (CAOV3) | Potency (CASKI) | Potency (Es-2) | Potency (HeLa) | Potency (Hek293T) | Potency (JEG-3) | Potency (OV90) | Potency (PA-1) | Potency (SKOV3) | Potency (Tov-21-G) | Potency (Tov112D)

C[C@@H]1O[C@@H](O[C@H]2[C@@H]3C=CO[C@@H](O[C@@H]4O[C@H](CO)[C@@H](O)[C@H](O)[C@H]4O)[C@@H]3[C@@]3(CO)O[C@@H]23)[C@H](OC(=O)/C=C/c2ccc(O)c(O)c2)[C@H](O)[C@H]1O
inactive: Potency (C33A) | Potency (CAOV3) | Potency (CASKI) | Potency (Es-2) | Potency (HeLa) | Potency (Hek293T) | Potency (JEG-3) | Potency (OV90) | Potency (PA-1) | Potency (SKOV3) | Potency (Tov-21-G) | Potency (Tov112D)

CC(=O)O[C@H]1CC[C@H](C)[C@@]2(C)[C@H](OC(C)=O)c3c(C)coc3C(=O)[C@H]12
inactive: Potency (C33A) | Potency (CAOV3) | Potency (CASKI) | Potency (Es-2) | Potency (HeLa) | Potency (Hek293T) | Potency (JEG-3) | Potency (OV90) | Potency (PA-1) | Potency (SKOV3) | Potency (Tov-21-G) | Potency (Tov112D)

O=C(O)c1cc(-c2c(-c3ccccc3)nn3ccccc23)n[nH]c1=O
inactive: Potency (C33A) | Potency (CAOV3) | Potency (CASKI) | Potency (Es-2) | Potency (HeLa) | Potency (Hek293T) | Potency (JEG-3) | Potency (OV90) | Potency (PA-1) | Potency (SKOV3) | Potency (Tov-21-G) | Potency (Tov112D)
